Assay outcomes from PubChem.
A selection: hits, their analogues and other compounds. The true share with any hit is near 7.7%.
RE007 growth inh: less growth of the S. pombe RE007 Vpr strain | S. pombe RE007 Vpr strain, BacTiter-Glo ATP luminescence, 24 h | Potency, µM (series often up to 92.2 µM), for the others: at the highest dose activity change, negative = less growth, most hits filed as inhibitors | 0.21% of 360,000 active; active = well fitted falling curve with a large enough effect; inconclusive = small, poorly fitted or top-dose-only effect; inactive = no such curve, though single readings can be large or run the other way; note: potency is the fitted concentration of half-maximal effect; nearly all actives have a fitted effect of over 50% in size
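Fission yeast strain RE007, carrying one chromosomally integrated HIV-1 vpr copy, was seeded at OD 0.01 in PMG+AL medium with 23 nL pinned compound. After 24 h at 30 °C and 99% humidity, viability was read by BacTiter-Glo luminescence.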
Sm TGR block: blocks Schistosoma mansoni thioredoxin glutathione reductase | Q962Y6 | purified TGR, DTNB reduction, TNB absorbance 405 nm | Potency, µM (titrated, usually from 114 µM), inactives show at the highest dose activity change, negative = inhibition, usual class: inhibitors | 3% of 360,000 active; note: potency is the fitted concentration of half-maximal effect; nearly all actives have a fitted effect of over 60% in size
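Kinetic colorimetric format: TGR-catalysed, NADPH-driven DTNB reduction monitored via TNB absorbance. Enzyme dispensed at 20 nM; compound exposure 15 min at room temperature before reaction start.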
Giardia FBPA inh: Giardia lamblia aldolase inhibition | A8B2U2 | Potency, µM (highest dose often 59.6 µM), inactives show top-dose activity, negative = inhibition, most hits filed as inhibitors | AID 2451 | 0.71% of 290,000 active | purified Giardia FBPA; note: potency is the fitted concentration of half-maximal effect; nearly all actives have a fitted effect of over 55% in size
Target sequence (A8B2U2 whole entry, looked up): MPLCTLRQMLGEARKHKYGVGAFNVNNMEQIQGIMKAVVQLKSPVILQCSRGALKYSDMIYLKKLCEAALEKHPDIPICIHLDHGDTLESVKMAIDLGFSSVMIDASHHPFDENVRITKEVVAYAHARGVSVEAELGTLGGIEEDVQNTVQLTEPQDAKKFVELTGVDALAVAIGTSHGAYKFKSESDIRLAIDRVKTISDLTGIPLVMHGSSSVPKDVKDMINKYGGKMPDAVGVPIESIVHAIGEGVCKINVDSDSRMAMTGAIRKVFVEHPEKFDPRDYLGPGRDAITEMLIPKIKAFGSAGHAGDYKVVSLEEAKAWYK
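Giardia FBPA (40 nM reagent) was preincubated 10 min at RT with compound (up to 57.5 uM final), then substrate plus GAPDH/TPI/NAD/arsenate coupling system with diaphorase/resazurin was added; resorufin fluorescence (525/598 nm) was read after 20 min.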
HCMV inh: blocks human cytomegalovirus replication. 4.5% of 410,000 active. HFF cells, HCMV-luciferase reporter, 72 h; active compounds read low. activity change, negative = inhibition, % at 57.5 µM. AID 1259415; in the data active = activity change below about -60%; inconclusive = no clear call, values can overlap the other calls; inactive = above about -39%
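Cell-based, HFFs, 1000 cells/well, 16 h 37C; cpds in DMSO + HCMV-luc, MOI 1 PFU/cell; 72 h 37C; OneGlo luminescence after 5 min RT; norm. to buffer vs Salinomycin 10uM.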
TbPYK inhibitor: inhibitors of Trypanosoma brucei pyruvate kinase. TbPYK enzyme, Kinase-Glo Plus ATP luminescence, 45 min. Q57TT1. Potency, µM (top dose mostly 76.8 µM), for inactives: at the highest dose activity, negative = inhibition, usual class: inhibitors. 0.12% of 410,000 active; note: potency is the fitted concentration of half-maximal effect; nearly all actives have a fitted effect of over 50% in size
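T. brucei PYK with substrate was exposed to pin-transferred compounds across a concentration series, then started with 130 uM ADP (final). After 45 min at room temperature, Kinase-Glo Plus luminescence was read, normalized and curve-fitted.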
FMDV antiviral: blocks foot and mouth disease virus; FMDV antiviral cell-based qHTS; Potency, µM (doses to about 57.9 µM), without a hit: top-dose activity change, negative = inhibition, hits mostly inhibitors; 1.2% of 410,000 active; calls by dose curve; tested in HEK293T cells; note: read-out not given here; potency is the fitted concentration of half-maximal effect; nearly all actives have a fitted effect of over 45% in size
Active calls of the source: *; ? = inconclusive; / = no result given; [ ] = dose if it differs, or a comment. Unless noted, calls come from the whole dose curve; as a rule, active = well fitted curve in the direction sought with a large enough effect; inconclusive = small, poorly fitted or top-dose-only effect, or another doubt; inactive = no such curve, though single readings can be large; an effect the other way counts as inactive or inconclusive. % is set by controls: 0 for no effect and ±100 for the full control effect.

SMILES	RE007 growth inh	Sm TGR block	Giardia FBPA inh	HCMV inh	TbPYK inhibitor	FMDV antiviral
Cc1cc(Cl)ccc1OCCSc1nnc(-c2cccs2)o1	/	4.3%	/	-12.3	5.8%	0.5%
Cc1cc2nc(CCN(C(=S)NCC(C)C)C3CCCC3)[nH]c2cc1C	0.2%	-19.4%	1.4%	-85.3*	-3.0%	/
CSCCC(NS(=O)(=O)c1ccc2c(c1)oc(=O)n2C)C(=O)NCc1ccc(F)cc1 (stereo not given)	/	-2.5%	/	7.6	1.6%	-11.7%
CN1CCN(c2ccc([N+](=O)[O-])c3no[n+]([O-])c23)CC1	31.6µM*	44.7µM*	?	-97.9*	-24.2%	5.01µM*
Cc1cc(/C=N/n2c(COc3ccccc3C)nc3ccccc3c2=O)c(O)c([N+](=O)[O-])c1	-0.9%	3.1%	9.1%	-91.9*	-2.0%	14.6%
O=c1c2ccccc2nc(/C=C\c2ccccc2[N+](=O)[O-])n1-c1ccccc1O	1.0%	0.7%	-23.7%	0.0	0.6%	?
CC(=O)c1ccc(-c2ccc(C(=O)N(C)Cc3nc4ccccc4c(=O)[nH]3)o2)cc1	-3.4%	?	/	-30.4	-10.0%	22.4µM*
Oc1c(N=Nc2nn[nH]n2)ccc2ccccc12	-18.1%[18.4 µM]	/	/	-85.0*	-19.8%	?
COC(=O)[C@@]1(Cc2ccc(F)cc2)[C@H]2c3cc(C(=O)N(C)C)n(Cc4cc(F)c(F)c(F)c4)c3C[C@H]2CN1C(=O)c1ccccc1	/	/	4.5%	/	/	/
O=C(OCc1nnc(-c2ccc(Cl)cc2)o1)c1ccc(O)cc1	-3.7%	-6.0%	6.3%	?	-0.4%	36.8%
N=c1c2c(-c3ccccc3)c(-c3ccccc3)n(Cc3ccco3)c2ncn1CCCO	-6.9%	28.2µM*	12.5%	-32.2	-5.8%	?
CN1CCC2=C[C@H](O)[C@@H]3OC(=O)c4cc5c(cc4[C@H]3[C@H]21)OCO5	/	/	-0.5%[21.7 µM]	/	/	/
COc1ccc(/C=C2\CCc3ccccc3C2=O)cc1OC	-20.9%	-13.5%	-2.3%	?	0.5%	15.3%
OC(COCCOc1ccc(Br)cc1)CN1CCN(Cc2ccccc2)CC1 (stereo not given)	-16.0%	0.8%	-10.1%	-100.6*	-1.2%	?
Cc1c(NC(=O)CN2C(=O)NC(CCc3ccccc3)C2=O)c(=O)n(-c2ccccc2)n1C (stereo not given)	1.6%	22.4µM*	5.4%	19.6	-4.5%	-2.1%
Cc1nn2c(NCc3ccccn3)cc(C(C)(C)C)nc2c1-c1ccccc1	29.3%	-20.8%	-14.4%	-97.0*	-2.4%	?
Cc1cccc(CNc2nc(-c3ccc4c(c3)OCO4)nc3ccccc23)c1	/	/	-3.5%	/	/	?
Cc1ccc(NC(=O)c2nc[nH]c2C(=O)NCCCCCNC(=O)OC(C)(C)C)cc1	4.9%	1.3%	/	-64.3*	2.4%	?
CCCOc1ccc(N2C(=O)CC(SCCc3nc4ccccc4[nH]3)C2=O)cc1 (stereo not given)	-10.7%	-12.7%[57.1 µM]	-7.5%	-9.9	-9.6%	-35.8%
Cc1cc(Nc2ccccc2)n2nc(C)c(-c3ccccc3)c2n1	15.8%	8.6%	4.5%	-18.0	-6.3%	24.8%
Cc1cccc(C(=O)Nc2cccc(C(=O)N3CCOCC3)c2)c1	4.3%	-0.1%	2.6%	98.6	0.5%	18.3%
CC(C)C[C@@H](CC(=O)N[C@H](CC(=O)N[C@@H]1CCCC[C@H]1C(=O)N[C@H](CC(=O)N[C@@H](CCC(=O)O)CC(=O)O)Cc1c[nH]c2ccccc12)C(C)C)NC(=O)[C@@H]1CCCC[C@H]1N	/	/	-29.1%	/	/	/
Cn1c(=O)c(C(=O)COC(=O)c2cc(-c3ccco3)nc3ccccc23)c(N)n(CC2CC2)c1=O	/	3.55µM*	-23.9%	/	/	/
Cc1c(NC(=O)C(C)Oc2ncnc3ccccc23)c(=O)n(-c2ccccc2)n1C (stereo not given)	-4.5%	-2.6%	1.3%	-21.3	-5.0%	3.7%
CCc1c(C)nc(N)nc1N1N=C1SCC(=O)OC	-14.4%	10.6%	-3.6%	-60.5*	1.7%	5.6%
SMILES	RE007 growth inh	Sm TGR block	Giardia FBPA inh	HCMV inh	TbPYK inhibitor	FMDV antiviral
COc1ccc2c(CNCCc3cccs3)c(C(=O)O)n(Cc3ccccc3C)c2c1	/	0.7%	/	22.0	-0.8%	-8.4%
Cn1nc(CC(=O)NC2CCCCCC2)c2ccccc2c1=O	9.7%	0.0%	-4.2%	-72.2*	4.6%	?
CC(C)C(=O)N1CCC(c2nc(-c3ccc(S(=O)(=O)N4CCCC4)cc3)no2)CC1	-5.6%	6.8%	4.2%	-72.9*	1.1%	3.3%
O=C(Nc1ccc(S(=O)(=O)Nc2ncccn2)cc1)c1cccc(Cl)c1	/	4.5%	/	14.5	1.0%	-16.6%
CCCC(=O)OC[C@H]1CN(C2CCCC2)S(=O)(=O)c2c(Oc3ccc(F)cc3)cccc2O1	/	/	/	-13.5	/	/
CCOP(=O)(OCC)/C(=N/OC(=O)c1ccc(Cl)cc1Cl)C(N)=O	9.8%	6.31µM*	-28.8%	54.6	-6.0%	-1.8%
COC(=O)C1[C@@H](OC)C(OC(=O)COc2ccc(OC)cc2)C[C@@H]2CN3CCc4c([nH]c5cc(OC)ccc45)[C@H]3C[C@H]12 (stereo not given in full)	/	/	/	/	3.1%	/
CCOc1ccc(N2CC(c3nc4ccccc4n3CCOc3ccccc3)CC2=O)cc1 (stereo not given)	/	-8.0%	/	7.8	-1.9%	-12.8%
Cc1cc(C)n(-c2ccc(C(=O)Nc3ccc(C)c(S(=O)(=O)N(C)C)c3)cc2)n1	2.9%	-11.2%	-3.9%	-80.7*	10.3%	15.8µM*
O=C(Oc1c(CN2CCOCC2)cc(Cl)c2cccnc12)c1cccs1	0.7%	?	?	-98.2*	2.8%	-16.9%
c1ccc(-c2nc(-c3ccco3)n3ccccc23)cc1	-27.4%	11.2µM*	-23.6%	37.0	2.8%	?
CCOc1ccc(N(CC(=O)NCCc2ccc(C)cc2)S(=O)(=O)c2c(C)noc2C)cc1	4.6%	-17.3%	/	-69.1*	4.9%	-12.0%
Cc1c(Cl)cccc1NC(=O)Nc1ccc(C(N)=O)cc1	6.7%	-2.7%	-3.9%	71.0	-0.5%	5.3%
CC(C)COC(=O)c1cc(-c2ccc(/C=N/n3cnnc3)o2)ccc1Cl	-19.2%	22.4µM*	3.5%	24.0	3.4%	6.3%
CCOC(=O)C1C(C(=O)Nc2cccc(C(F)(F)F)c2)C1C(=O)NC(C)C (stereo not given)	-18.9%	-2.2%	0.2%	-17.7	-3.1%	31.6µM*
O=C(NCc1ccccc1Cl)C1CCCN(C(=O)c2cnn(-c3ccc(F)cc3)c2-n2cccc2)C1 (stereo not given)	/	1.4%	/	-12.1	5.2%	?
COc1ccc(NC(=O)C2CCCN(S(=O)(=O)c3ccc(Br)s3)C2)cc1 (stereo not given)	/	0.7%	/	-4.8	-1.0%	-19.1%
O=C(/C=C/Nc1ccc(F)cc1Br)c1ccccc1	3.1%	4.6%	3.3%	?	?	2.82µM*
CCOc1ccc(NC(=O)Cn2c(=O)cc(C)c3c(C)nn(-c4ccc(CC)cc4)c32)cc1	/	3.6%	/	26.9	5.0%	-6.7%
